Assay results taken from article PMC4552634, “A New Set of Chemical Starting Points with Plasmodium falciparum Transmission-Blocking Potential for Antimalarial Drug Discovery” (PLoS ONE, 2015).
The campaign covered roughly 13,000 compounds. About 3,200 (25%) showed an effect of 50% or more. The list shows a part of the results.

These molecules were tested on P. falciparum stage V gametocytes. Settings: 48 h, 5 µM; inhibitor.
Design: BacTiter-Glo ATP luminescence viability of purified stage V gametocytes in 384-well plates, per cent inhibition versus DMSO
For `CC(C)NCc1ccc(-c2cccc(NC(=O)c3ccc(Cl)cc3)c2)cc1` [TCMDC-132629], the “% Inhibition” value was -59.93%.
In the case of `OC(CNCc1ccccc1OCc1ccccc1)c1cc(C(F)(F)F)cc(C(F)(F)F)c1` (stereo not drawn) [TCMDC-140300], the “% Inhibition” value is reported as -49.16%.
In the case of `COc1ccc(-c2nc(NC(=O)CS(=O)(=O)c3ccc(F)cc3)sc2C)cc1` [TCMDC-123523], the “% Inhibition” value is reported as 53.6%.
`Clc1ccc(CNCC2CCN(CC3CCCCC3)CC2)cc1Cl` [TCMDC-139467] was tested, and the “% Inhibition” value was -4.599%.
`COc1cc(-c2nc(-c3ccccc3)c(-c3ccc([N+](=O)[O-])cc3)[nH]2)cc(OC)c1O` [TCMDC-125529] was tested, and the “% Inhibition” value was -60.07%.
`CC(=O)c1ccc(-c2ccc(C(=O)NCCCCN3CCC(c4ccc5c(c4OCC(N)=O)CCCC5)CC3)cc2)s1` [TCMDC-134174] was tested, and the “% Inhibition” value was -29.18%.
For `COC(=O)c1sc(-c2ccc(Cl)cc2)cc1N(CCCN1CCC(N2CCCCC2)CC1)S(=O)(=O)c1ccc(C)cc1` [TCMDC-135561], the “% Inhibition” value was 98.34%.
In the case of `O=C(/C=C/c1ccc(Cl)c(Cl)c1)NCCCCN1CCCN(C(=O)Nc2ccc(Cl)c(Cl)c2)CC1` [TCMDC-135932], the “% Inhibition” value is reported as 87.86%.
With `O=C(Nc1ccc(OC(F)(F)F)cc1)NC1CCN(c2ccnc3ccccc23)CC1` [TCMDC-133585] the “% Inhibition” value was -8.485%.
In the case of `FC(F)(F)c1ccc2nc(-c3cccc(-c4cccc(CN5CCN(c6ccncc6)CC5)c4)c3)[nH]c2c1` [TCMDC-132911], the “% Inhibition” value is reported as -29.28%.
`O=C(CN1CCCC1)Nc1cccc(C(=O)Nc2cccc(C(F)(F)F)c2)c1` [TCMDC-124512] was tested, and the “% Inhibition” value was 78.8%.
For `CN1CCN(CCNc2c3ccccc3nc3ccc4ccccc4c23)CC1` [TCMDC-137724], the “% Inhibition” value was 54.46%.
`COc1ccc(C2CCN(CCN3CCC(NC(=O)c4ccc(-c5cccc(C(F)(F)F)c5C(F)(F)F)cc4)CC3)CC2)c(OC)c1` [TCMDC-135427] was tested, and the “% Inhibition” value was -31.75%.
In the case of `Cc1ccc(C)c2c1[nH]c1ccc(C3=NCCN3)cc12` [TCMDC-137683], the “% Inhibition” value is reported as 24.52%.
With `CCC1CCc2cc(N)cc(-c3nc4c(c(C)nn4CC)c(=O)[nH]3)c2O1` (stereo not drawn) [TCMDC-131857] the “% Inhibition” value was 1.879%.
`CC(C)C[C@@H]1C(=O)N[C@H](C2Cc3ccccc3C2)C(=O)N1[C@@H](C(=O)O)c1ccc(F)cc1F` [TCMDC-138777] was tested, and the “% Inhibition” value was -24.68%.
For `O=C(NCCCCN1CCN(c2cccc3c2CCCC3)CC1)c1ccc(NC(=O)c2ccc(Cl)cc2)cc1` [TCMDC-138513], the “% Inhibition” value was -3.326%.
`Cc1nc(N=C(N)N)nc2ccc(C(C)(C)C)cc12` [TCMDC-137936] was tested, and the “% Inhibition” value was -23.7%.
For `CCCCC(=O)Nc1ccc(Nc2nc(C)cc(N3CCCC3)n2)cc1` [TCMDC-124717], the “% Inhibition” value was 46.79%.
For `Cc1cc(-c2ccc(CNCCc3cccs3)cc2)ccc1S(=O)(=O)NCc1ccccc1` [TCMDC-132473], the “% Inhibition” value was 18.33%.
In the case of `Cc1[nH]c2c(NCc3ccc(F)cc3)nccc2c1C` [TCMDC-132310], the “% Inhibition” value is reported as 15.19%.
